Assay results from PubChem BioAssay AID1159580 (chemical genetic matrix, 2015).
The whole screen tested about 5,500 compounds, of which about 2,000 (36%) were called active. About 18% were inconclusive and are not listed. No stated cut-off is given here; in the data, active means normalized growth mostly below about 0.91 (no sharp cut-off); inconclusive means no clear call, values can overlap the other calls; inactive means mostly above about 0.92. This is one part of the list.

Assay: chemical genetic growth profiling, strain panel (AID 1159580);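 further: tested at 20 µM; growth read once vehicle control cultures reached saturation at 30 °C; 1 = growth at the plate median or of vehicle wells; lower values mean less growth of the strain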
Conditions: S. cerevisiae deletion strains, growth OD

Measured: normalized growth

CC1=CCCC2C1(C)CCC(C)C2(C)CC/C(C)=C/C[n+]1cn(C)c2c(N)ncnc21 (centres undefined)
inactive: locus YAL021C, strain ccr4, hits give low values 0.944 | locus YAL030W, strain snc1, hits give low values 0.986 | locus YBL061C, strain skt5, hits give low values 1.01 | locus YBR009C, strain hhf1, hits give low values 0.928 | locus YBR023C, strain chs3, hits give low values 0.978 | locus YBR171W, strain sec66, hits give low values 0.977 | locus YBR231C, strain swc5, hits give low values 0.973 | locus YBR279W, strain paf1, hits give low values 0.96 | locus YCL011C, strain gbp2, hits give low values 0.943 | locus YCL016C, strain dcc1, hits give low values 0.932 | locus YCL069W, strain vba3, hits give low values 0.961 | locus YCR088W, strain abp1, hits give low values 0.991 | locus YDL005C, strain med2, hits give low values 0.984 | locus YDL040C, strain nat1, hits give low values 0.991 | locus YDR001C, strain nth1, hits give low values 0.976 | locus YDR069C, strain doa4, hits give low values 1.01 | locus YDR159W, strain sac3, hits give low values 1.06 | locus YDR195W, strain ref2 0.992 | locus YDR297W, strain sur2, hits give low values 0.996 | locus YDR334W, strain swr1, hits give low values 0.988 | locus YDR335W, strain msn5, hits give low values 0.955 | locus YEL003W, strain gim4, hits give low values 0.955 | locus YEL037C, strain rad23, hits give low values 0.987 | locus YEL061C, strain CIN8 (second series), hits give low values 0.976 | locus YER015W, strain faa2, hits give low values 0.963 | locus YER016W, strain bim1, hits give low values 0.994 | locus YER111C, strain swi4, hits give low values 0.984 | locus YFR010W, strain ubp6, hits give low values 0.996 | locus YGL167C, strain pmr1, hits give low values 0.976 | locus YGL173C, strain kem1, hits give low values 0.993 | locus YGL227W, strain vid30, hits give low values 0.985 | locus YGL240W, strain doc1, hits give low values 0.971 | locus YGL253W, strain hxk2, hits give low values 0.976 | locus YHR013C, strain ard1, hits give low values 0.917 | locus YHR027C, strain rpn1, hits give low values 1 | locus YHR030C, strain SLT2, hits give low values 0.946 | locus YHR079C, strain IRE1, hits give low values 0.951 | locus YHR142W, strain chs7, hits give low values 0.881 | locus YJL092W, strain hpr5, hits give low values 0.982 | locus YJL095W, strain BCK1 (second series), hits give low values 1.01 | locus YJL095W, strain BCK1, hits give low values 0.971 | locus YJL115W, strain asf1, hits give low values 0.978 | locus YJL129C, strain trk1, hits give low values 1 | locus YJL154C, strain vps35, hits give low values 0.983 | locus YJL164C, strain tpk1, hits give low values 0.935 | locus YJL166W, strain qcr8, hits give low values 0.963 | locus YJL187C, strain SWE1, hits give low values 0.991 | locus YJR066W, strain TOR1, hits give low values 0.94 | locus YKL160W, strain elf1, hits give low values 0.929 | locus YKR026C, strain gcn3, hits give low values 1.01 | locus YKR091W, strain srl3, hits give low values 0.977 | locus YLL001W, strain dnm1, hits give low values 0.908 | locus YLL026W, hits give low values 0.984 | locus YLL041C, strain sdh2, hits give low values 0.987 | locus YLR027C, strain aat2, hits give low values 0.986 | locus YLR113W, strain HOG1, hits give low values 0.891 | locus YLR221C, strain rsa3, hits give low values 1.02 | locus YLR258W, strain gsy2, hits give low values 0.969 | locus YLR262C, strain YPT6 (second series), hits give low values 1.03 | locus YLR320W, strain mms22, hits give low values 1 | locus YLR342W, strain FKS1, hits give low values 0.919 | locus YLR357W, strain rsc2, hits give low values 0.929 | locus YLR370C, strain arc18, hits give low values 0.961 | locus YLR384C, strain iki3, hits give low values 0.995 | locus YML120C, strain ndi1, hits give low values 0.931 | locus YMR058W, strain fet3, hits give low values 0.982 | locus YMR125W, strain sto1, hits give low values 0.936 | locus YMR129W, hits give low values 0.995 | locus YMR205C, strain PFK2, hits give low values 0.925 | locus YMR231W, strain pep5, hits give low values 1.02 | locus YNL183C, strain NPR1, hits give low values 0.968 | locus YNL209W, strain ssb2, hits give low values 0.932 | locus YNL248C, strain rpa49, hits give low values 0.98 | locus YNL322C, strain KRE1 (second series), hits give low values 0.996 | locus YNR049C, strain mso1, hits give low values 0.992 | locus YOR001W, strain rrp6, hits give low values 1.01 | locus YOR070C, strain gyp1, hits give low values 0.988 | locus YOR080W, strain dia2, hits give low values 1 | locus YOR083W, strain WHI5, hits give low values 0.908 | locus YOR106W, strain vam3, hits give low values 0.883 | locus YOR231W, strain MKK1, hits give low values 0.937 | locus YOR265W, strain rbl2, hits give low values 0.981 | locus YOR270C, strain vph1, hits give low values 0.95 | locus YPL051W, strain arl3, hits give low values 0.942 | locus YPL078C, strain atp4, hits give low values 0.896 | locus YPL106C, strain sse1, hits give low values 0.973 | locus YPL240C, strain hsp82, hits give low values 0.996 | locus YPL256C, strain CLN2, hits give low values 0.939
active: locus YAL026C, strain drs2, hits give low values 0.838 | locus YDR137W, strain rgp1, hits give low values 1.17 [resistant] | locus YDR392W, strain spt3, hits give low values 0.452 | locus YER155C, strain BEM2 (second series), hits give low values 0.644 | locus YNL071W, strain lat1, hits give low values 0.863 | locus YOR290C, strain snf2, hits give low values 0.844
